Assay outcomes as filed in PubChem.
Eya2 inh – blocks the phosphatase activity of human Eya2. actives 0.006% (n = 330,000). AID 488837. recombinant Eya2, OMFP fluorescence dephosphorylation (OMFP is methylfluorescein phosphate). Potency, µM (titrated, usually from 76.9 µM), for the others: at the highest dose activity, negative = inhibition, most hits filed as inhibitors; further: potency means the concentration at half of the fitted maximal effect; on the % scale 0 is the no-effect control and ±100 the full control effect
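Eya2 protein (added as 0.2 uM solution) was preincubated with compound for 10 min at ambient temperature in 50 mM HEPES pH 7.5, 50 mM NaCl, 5 uM MgCl2, 0.05% BSA, 1 mM DTT. OMFP (added at 50 uM) then reacted 10 min; fluorescence read at 485/525 nm.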
D1 antag – antagonists of human D1 dopamine receptor; activity change, negative = inhibition, % at 10 µM; HEK293 TREx D1 cells, calcium flux, dopamine EC80; hits give low values; AID 504652; actives 3.2% (n = 360,000); P21728; in the data active means activity change below about -30%; further: on the % scale 0 is the no-effect control and ±100 the full control effect
Target sequence (P21728 whole entry, looked up): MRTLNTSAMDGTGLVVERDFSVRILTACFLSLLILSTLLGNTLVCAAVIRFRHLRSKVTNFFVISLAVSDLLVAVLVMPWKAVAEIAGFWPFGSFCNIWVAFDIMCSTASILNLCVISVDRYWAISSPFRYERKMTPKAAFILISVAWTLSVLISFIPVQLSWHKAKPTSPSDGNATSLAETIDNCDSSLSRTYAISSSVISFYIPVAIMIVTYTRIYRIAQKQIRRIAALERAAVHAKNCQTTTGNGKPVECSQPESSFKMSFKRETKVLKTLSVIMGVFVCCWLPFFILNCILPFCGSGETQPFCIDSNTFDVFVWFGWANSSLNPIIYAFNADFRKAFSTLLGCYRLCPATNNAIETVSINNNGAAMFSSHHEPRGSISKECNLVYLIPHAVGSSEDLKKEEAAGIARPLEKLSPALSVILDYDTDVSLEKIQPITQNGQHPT
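Calcium flux readout: force-coupled, inducible Hek293 Trex D1 line, cells induced overnight at 30 C with tetracycline, dye-loaded 30–90 min at RT. Antagonism scored against EC80 dopamine challenge given 180 s after compound.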
D1 agonist – activates the human D1 dopamine receptor. HEK293 T-REx D1 cells, calcium flux, agonist mode. activation, % at 2 µM. actives 1% (n = 360,000). P21728. AID 504660; in the data active means activation above about 30%; further: 0% is about no effect
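Agonism was scored from calcium flux recorded over 180 s (1 read/s) after pintool compound addition, following a 10-cycle baseline. Cells were inducible force-coupled HEK293 TREx D1, plated overnight at 30 C and loaded with no-wash calcium dye.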
GALK inh – blocks human galactokinase activity; Purified GALK, Kinase-Glo residual ATP luminescence; actives 0.007% (n = 270,000); P51570; Potency, µM (titrated, usually from 57.5 µM), inactives show at the top dose activity change, negative = inhibition, most hits filed as inhibitors; AID 1868; further: potency means the concentration at half of the fitted maximal effect; on the % scale 0 is the no-effect control and ±100 the full control effect
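5 nM enzyme, 35 uM ATP, 100 uM galactose, 20 mM HEPES pH8.0, 5 mM MgCl2; 1 h RT; residual ATP by Kinase-Glo Plus luminescence, qHTS format.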
D1 potentiator – potentiators of human D1 dopamine receptor; actives 0.036% (n = 360,000); P21728; potentiation, % at 10 µM; HEK293 TREx D1 cells, calcium flux, dopamine EC20 potentiation; in the data active means potentiation above about 30%; further: 0% is about no effect
USP2a inh – USP2a (human) protease inhibition | O75604 | USP2 core, Ub-CHOP2 coupled fluorogenic reporter, 485/531 | Potency, µM (series often up to 38.3 µM), without a hit: at the highest dose activity change, negative = inhibition, most hits filed as inhibitors | actives 0.01% (n = 330,000) | AID 463254;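 further: potency means the concentration at half of the fitted maximal effect; plate controls were DMSO wells for no effect and full inhibition by NEM control for full effect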
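Deubiquitinase activity read as fluorescence (485/531 nm) after Ub-CHOP2 cleavage activates the enterokinase reporter on its substrate; USP2 core 10nM, Ub-CHOP2 and substrate 25nM each, 30min compound preincubation then 60min RT; data normalized to NEM, curves fitted.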
An asterisk follows results filed as active; ? = inconclusive; nt = no result shown. Hits are enriched below; roughly 3.9% of the tested compounds scored in any of these assays. Unless noted, the call rests on the fitted dose curve; in most records, active means well fitted inhibition curve with a large enough effect; inconclusive means small, poorly fitted or top-dose-only effect, or effect the other way; inactive means flat fitted curve, though single readings scatter.

SMILES | Eya2 inh | D1 antag | D1 agonist | GALK inh | D1 potentiator | USP2a inh
COc1cc(-c2noc(-c3ccc(NC4CCCCC4)c([N+](=O)[O-])c3)n2)cc(OC)c1OC | nt | -5 | 12 | nt | -2 | nt
Cc1ccc(C(C)(C)C)cc1S(=O)(=O)Nc1cccc(C(=O)N2CCN(c3ccccn3)CC2)c1 | 7% | 3 | 33* | nt | 3 | -10%
Cc1ccc2occ(-c3cc(-c4ccc(Cl)cc4)nc4c3COc3ccccc3-4)c(=O)c2c1 | nt | -12 | 0 | nt | -4 | nt
Cc1cccc(Nc2nn3c(=O)c4cc5c(cc4nc3s2)OCO5)c1 | nt | 36 | 1 | nt | -1 | nt
Cc1ccc(S(=O)(=O)Nc2cc3c(cc2N2CCOCC2)n(C)c(=O)n3C)c(C)c1 | nt | -18 | 0 | nt | 3 | nt
CCN1CCN(c2ncc3c(n2)CCN(Cc2cc(Br)cs2)C3)CC1 | nt | -24 | 20 | nt | 0 | nt
O=C(COC(=O)c1cc(S(=O)(=O)NCc2ccccc2)ccc1O)NCc1ccccc1 | 4% | -3 | 2 | 0% | 6 | 3%
CC(=O)C1=C(O)C(=O)N(Cc2cccnc2)C1c1ccc(C(C)C)cc1 (configuration not stated) | 9% | -10 | -1 | 10% | -3 | 4%
O=C1c2ccccc2NC(c2ccc(O)cc2)N1c1ccccc1 (configuration not stated) | 6% | -75* | 0 | 1% | 2 | -1%
COC(=O)c1ccc(NC(=O)CN(C)S(=O)(=O)c2ccc(Br)s2)cc1 | nt | -16 | 11 | nt | -4 | nt
CCOC(=O)CSC1=NC(=O)/C(=C/c2ccc(OC)cc2)S1 | 1% | -37* | 6 | 1% | -8 | 5%
CCOc1ccc(/C=C2\SC(=S)N(CC(=O)NCCCN3CCOCC3)C2=O)cc1 | -12% | -6 | 2 | -3% | -8 | 1%
NC(=O)c1ccc[n+](CC(=O)c2ccccc2)c1 | 15% | 0 | 2 | -3% | 3 | -2%
CCC(C(=O)Nc1ccccc1C(=O)OC)n1nc(C)c2c(C)n(-c3ccc(C)cc3)nc2c1=O (configuration not stated) | nt | -1 | 3 | nt | 0 | nt
COc1cccc(CNC(=O)Cn2c(=O)oc3cc(S(=O)(=O)N4CCC(C)CC4)ccc32)c1 | nt | -11 | 8 | nt | -3 | nt
Cc1ccc(-n2ncc3c(Nc4ccc5c(c4)OCCO5)ncnc32)cc1C | nt | -13 | 0 | nt | -2 | nt
Cn1cc(C[C@H](C(=O)O)N2C(=O)c3ccc(C(=O)O)cc3C2=O)c2ccccc21 | 14% | -5 | 1 | nt | 1 | 1%
Oc1ccccc1N=Cc1c(O)ccc2ccccc12 | ? | 5 | 101* | -1% | 2 | 2%
COC(=O)c1ccc(Cl)cc1NC(=O)N1CCC(CN2CCC(C)CC2)CC1 | nt | 11 | 2 | nt | -1 | nt
COc1ccc(N2CCN(C(=O)c3ccc4c(c3)[nH]c(=S)n3c5ccccc5nc43)CC2)cc1 | 2% | -32* | 1 | -7% | -5 | 0%
Cc1ccc(CN=c2c([N+](=O)[O-])nn(-c3cccc(C)c3)n2O)cc1 | 4% | -47* | -1 | 0% | -2 | 1%
COc1ccc(C(=O)CCC(=O)N2CCN(c3cccc(Cl)c3)CC2)cc1 | -4% | -33* | 12 | nt | -4 | -1%
Cc1ccc(NC(=O)CCCSc2nc3ccccc3[nH]2)cc1 | 2% | -33* | 1 | 0% | -1 | 1%
Cc1ccc2cc(CN(C)C(=O)c3cccc(Cl)c3)c(=O)[nH]c2c1 | nt | 1 | 1 | nt | -1 | nt
CC(=O)Oc1ccc(N2C(=O)c3cccc4c([N+](=O)[O-])ccc(c34)C2=O)cc1 | -4% | -41* | 2 | 2% | -8 | 4%
SMILES | Eya2 inh | D1 antag | D1 agonist | GALK inh | D1 potentiator | USP2a inh
COc1ccc(C(=O)N2CCN(C3CCC(c4ccccc4)CC3)CC2)cc1OC (configuration not stated) | 16% | -37* | -1 | 3% | -12 | -2%
COc1cc(C(=O)Nc2ccc(OCc3cc(=O)n4cccc(C)c4n3)cc2)cc(OC)c1OC | nt | -14 | -1 | nt | -5 | nt
O=C(COc1ccc(Br)cc1CNC1CCCC1)Nc1ccccc1 | -6% | 11 | 34* | 2% | -3 | 0%
CC(=O)Nc1ccc(S(=O)(=O)N2CCN(c3ccc([N+](=O)[O-])cc3)CC2)cc1 | -2% | -35* | 5 | 1% | -5 | 1%
CCOC(=O)c1c(-c2ccc(OC)cc2)csc1/N=C/C1C(=O)CCCC1=O | 11% | -47* | 29 | 7% | -8 | -1%
CC(C)(C)N(NC(=O)Nc1ccc(Cl)c(Cl)c1)C(=O)c1ccccc1 | -11% | -27 | 33* | 2% | -1 | 1%
COc1ccccc1CNc1nc(-c2ccco2)nn1S(=O)(=O)c1ccc2ccccc2c1 | nt | -19 | 9 | nt | -2 | nt
CC(C)c1ccc(S(=O)(=O)N2CCN(CC(=O)Nc3ccc4c(c3)OCO4)CC2)cc1 | -28% | -30* | 6 | -2% | -6 | -1%
CC(C)NC(=O)Nc1cccc(Cl)c1 | -2% | -40* | 2 | 6% | 3 | -1%
CC(C)Nc1nc(Oc2ccc(Cl)cc2Cl)cc(C(F)(F)F)n1 | -22% | 2 | 10 | 0% | 2 | 1%
CCOc1ccc(NC(=O)c2nc3nc(C)cc(C(F)F)n3n2)cc1 | nt | 3 | 0 | nt | 2 | nt
COC(=O)c1cc2sc(C)cc2n1Cc1nc(-c2cccc(Br)c2)oc1C | nt | 10 | 0 | nt | -3 | nt
COc1ccccc1N1CCN(C(=O)CCS(=O)(=O)c2cc(Br)cc3c2N(C(=O)C2CC2)CC3)CC1 | nt | -6 | -1 | nt | 0 | nt
Cc1ccc(OCC(=O)Nc2ccc(S(=O)(=O)N3CCN(C)CC3)cc2)cc1 | -11% | -24 | 11 | 0% | -10 | -1%
COc1cccc(NC(=O)CSc2nnc3scc(-c4ccc(Cl)cc4)n23)c1 | nt | -1 | 2 | nt | 0 | nt
CC(C)COc1ccc(C(=O)Nc2sc3c(c2C(=O)O)CC(C)(C)OC3)cc1 | 2% | -31* | 3 | -16% | -4 | 3%
Cc1csc(SCC(=O)Nc2sc3c(c2C#N)CCC3)n1 | 5% | -31* | 1 | -3% | -4 | -3%
Cc1cc(-c2ccccc2)c2c3c(c(-c4ccccc4)n2n1)c(=O)n(C)c(=O)n3C | -8% | -68* | 1 | 2% | -1 | 0%
Cc1ccc(C)c(S(=O)(=O)c2nnn3c2nc(NC(C)C)c2sccc23)c1 | nt | -60* | 1 | nt | -7 | nt
Cc1cc(NS(=O)(=O)c2ccc(NC(=O)COc3c(C)ccc(C)c3C)cc2)nc(C)n1 | nt | -23 | -1 | nt | 3 | nt
Cc1ccc(NC(=S)NC2CC3CCC(C2)N3Cc2ccco2)cc1C (configuration not stated) | 23% | -89* | 8 | 2% | -17 | 0%
CCOC(=O)c1nn(C)c(C)c1Cl | -3% | -44* | 6 | 3% | -7 | 0%
Cc1nnc(SCC(=O)Nc2nccs2)s1 | -3% | 6 | -2 | -4% | -6 | 2%
